Source: PubChem BioAssay AID1903 (Southern Research Specialized Biocontainment Screening …, 2009)
The whole screen tested about 310,000 compounds, of which about 1,200 (0.39%) were called active. No rule for the calls is given here. A selection follows. Potency and affinity values are given separately.

Each molecule was assayed against Large T antigen (Simian virus 40) (UniProt P03070) (assay: TAg ATPase/helicase activity blockers – biochemical (AID 1903)). Details: SV40 large T antigen ATPase/helicase inhibition assay; at 20 µM; active compounds read high.
Sequence of Large T antigen (Simian virus 40) (P03070 whole entry, looked up): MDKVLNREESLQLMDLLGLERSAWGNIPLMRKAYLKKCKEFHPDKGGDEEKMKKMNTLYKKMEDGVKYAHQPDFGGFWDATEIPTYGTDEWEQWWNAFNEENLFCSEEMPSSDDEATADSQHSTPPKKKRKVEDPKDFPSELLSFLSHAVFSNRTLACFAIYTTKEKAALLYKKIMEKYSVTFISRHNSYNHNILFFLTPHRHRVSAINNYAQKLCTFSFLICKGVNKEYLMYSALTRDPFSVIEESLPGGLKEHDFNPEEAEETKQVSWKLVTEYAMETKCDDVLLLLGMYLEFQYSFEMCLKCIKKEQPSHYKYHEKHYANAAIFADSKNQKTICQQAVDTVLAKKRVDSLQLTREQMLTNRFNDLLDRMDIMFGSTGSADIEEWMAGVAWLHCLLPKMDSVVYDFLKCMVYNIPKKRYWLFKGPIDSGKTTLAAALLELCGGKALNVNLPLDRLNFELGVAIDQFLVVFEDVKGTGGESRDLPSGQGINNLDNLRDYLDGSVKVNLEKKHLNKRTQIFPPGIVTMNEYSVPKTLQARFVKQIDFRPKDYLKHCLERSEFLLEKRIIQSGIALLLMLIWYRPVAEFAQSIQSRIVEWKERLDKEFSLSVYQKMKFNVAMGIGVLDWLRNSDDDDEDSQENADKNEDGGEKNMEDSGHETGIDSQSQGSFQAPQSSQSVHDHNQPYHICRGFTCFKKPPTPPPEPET

inhibition, inactive:
COc1ccc(/C=C2/SC(=S)N(CCCC(=O)Nc3ccc(O)cc3)C2=O)cc1 5.12%
COc1cc(/C=C2\C(=O)ON=C2c2ccccc2)cc(OC)c1OC 9.78%
COc1ccc(/C=C2\C(=O)ON=C2c2ccccc2)cc1 72.8%
O=C1ON=C(c2ccccc2)/C1=C/c1ccco1 36.5%
COc1cc(/C=C2\C(=O)ON=C2c2ccccc2)cc(Cl)c1O 32.2%
O=C1ON=C(c2ccccc2)/C1=C/c1cccnc1 1.23%
O=C1ON=C(c2ccccc2)/C1=C/c1ccc(O)cc1 48%
O=C1ON=C(c2ccc(Cl)cc2)/C1=C/c1ccc(O)cc1 34.8%
O=C1ON=C(c2ccccc2)/C1=C/c1ccccc1 48.5%
CCc1ccc(C(=O)OCC(=O)NCCNC(=O)COC(=O)c2ccc(CC)cc2)cc1 4.49%
CCC(C)[C@H](N)c1cn([C@@H](Cc2ccc(O)cc2)C(=O)N2CCNCC2)nn1 (some centres undefined) 3.28%
NC(=O)C1CCN(C(=O)Cc2ccc([N+](=O)[O-])cc2)CC1 21.5%
O=C(Nc1cc(F)ccc1F)C1CCN(S(=O)(=O)c2cccc3nonc23)CC1 9.1%
CCCS(=O)(=O)c1c(S(=O)(=O)CCC)c2ccc(C(N)=O)cn2c1C(=O)c1ccc(F)cc1 24%
COCC(C)NC(C(=O)Nc1ccc(Cl)c([N+](=O)[O-])c1)c1ccccc1 (centres undefined) 0.39%
CC1(C)CC(C(=O)NCCC(c2ccccc2)c2ccco2)CCO1 (centres undefined) 3.84%
CC(=O)Nc1nonc1-c1nc2ccccc2n1CCC(C)C -3.72%
CCCCOc1cccc(C(=O)N(Cc2ccccc2)C2CCS(=O)(=O)C2)c1 (centres undefined) -0.72%
CC1CCN(C(=O)N[C@@H](Cc2ccccc2)C(=O)O)CC1 0.13%
O=C1C2C3CCC(O3)C2C(=O)N1c1cccc(O)c1 (centres undefined) -1.61%
COc1cccc(C(=O)Nc2nnc(-c3ccccc3)s2)c1OC 13.1%
O=C(Nc1ccncc1)C1CC(=O)N(c2ccc(F)cc2)C1 (centres undefined) 12.3%
COC(=O)C1=C(C(=O)OC)[C@@H]2N(C)c3ccc(OC)cc3[C@@]23C[C@@H](C(=O)OC)N(C(=O)c2ccco2)C3=N1 27.8%
COc1ccc(/C=C2/C(=O)ON=C2c2ccccc2)cc1OC 12.2%
COc1ccc(/C=C2\C(=O)ON=C2c2ccccc2)cc1OC 53.9%
Cc1ccc(C)c(NC(=S)NC(NC(=O)Cc2ccccc2)C(Cl)(Cl)Cl)c1 (centres undefined) 5.58%
CCOc1ccc(CCNC(=O)C2CCN(c3nnc(-n4cccc4)s3)CC2)cc1 7.09%
CC1CC(C)CN(CCCNC(=O)C2CCN(c3nnc(-n4cccc4)s3)CC2)C1 (centres undefined) 7.41%
CCN1CCN(CCCNC(=O)C2CCN(c3nnc(-n4cccc4)s3)CC2)CC1 12.4%
Cc1ccc(C)n1-c1nnc(N2CCC(C(=O)NCCCN3CC(C)CC(C)C3)CC2)s1 (centres undefined) -2.68%
CCC1CCCCN1CCCNC(=O)C1CCN(c2nnc(-n3cccc3)s2)CC1 (centres undefined) 8.7%
CC1CCCCN1CCCNC(=O)C1CCN(c2nnc(-n3cccc3)s2)CC1 (centres undefined) 6.84%
O=C(NC1CC(=O)N(c2ccc3c(c2)OCCO3)C1)N1CCCCC1 (centres undefined) 11.8%
CCN(CC)S(=O)(=O)c1ccc(S(=O)(=O)N2CCN(CCC#N)CC2)cc1 2.53%
CCCc1nc2ccc(NC(C)=O)cc2c(=O)n1Cc1ccccc1Cl 19.8%
CC1CCCCC1NC(=O)/C(C#N)=C/c1ccc(F)c(F)c1 (centres undefined) -0.71%
CC(=O)N1N=C(c2ccc(NS(C)(=O)=O)cc2)CC1c1ccc2nccnc2c1 (centres undefined) 8.1%
O=C(O)C1CC=CCC1C(=O)NC1CCCCC1 (centres undefined) 20.5%
Cn1cnc([N+](=O)[O-])c1Sc1nnc(-c2cccnc2)n1C 7.52%
CCn1ncc([N+](=O)[O-])c1C(=O)n1nc(C)cc1C 18.1%
Cc1onc(-c2ccccc2Cl)c1C(=O)OCC(=O)Nc1cccc(S(=O)(=O)N2CCOCC2)c1 4.68%
O=C(CCn1cnc2ccccc21)N/N=C/c1ccccc1O 14.7%
O=C(N/N=C/c1cccc(O)c1)c1csc2ccccc12 9.57%
CN(C)c1ccc(/C=N/NC(=O)C[n+]2ccccc2)cc1 17.6%
O=C(CC(=O)N/N=C/c1ccc(F)cc1)N/N=C/c1ccc(F)cc1 10.6%
COc1ccc(/C=N/NC(=O)CCn2cnc3ccccc32)cc1 2.3%
COc1ccc(/C=N/NC(=O)CC(=O)N/N=C/c2ccc(OC)cc2)cc1 -38%
O=C(C[n+]1ccccc1)N/N=C/c1ccc(F)cc1 8.34%
C/C(=N\NC(=O)c1csc2ccccc12)c1ccc(O)cc1 26.5%
CC(C)Cn1cc(C(=O)N2CCN(c3ccccn3)CC2)c2c3ccccc3n(C)c2c1=O 1.5%
COc1nc(NC(=O)c2ccc(F)cc2)nc(OC)c1-c1ccccc1 6.25%
COc1ccc(-c2csc(NC(=O)CN3C(=O)NC4(CCCC4)C3=O)n2)cc1OC 23.8%
CCCOc1ccc(-c2nc(C#N)c(NCC3CCCO3)o2)cc1 (centres undefined) 3.05%
O=C(CSc1nc2ccccc2s1)NCCCN1CCOCC1 -10.3%
COc1ccc(CCC(=O)NC2=NCCS2)cc1OC 13.6%
O=C(Nc1ccc2c(c1)OCCO2)c1ccco1 30.4%
CCOC(=O)CSc1nc2sc3c(c2c(=O)n1C1CCCCC1)CCN(C)C3 24.2%
CCC(NC(=O)c1cc(COc2ccc(Cl)cc2OC)on1)c1ccncc1 (centres undefined) 7.95%
CCn1c(CC(=O)Nc2ccc(C)c(Cl)c2)nnc1SCc1ccc(Cl)c(Cl)c1 2.82%
CC(C)C1Nc2c(O)cc(Cl)c([N+](=O)[O-])c2C2C=CCC21 (centres undefined) 21.4%
O=[N+]([O-])c1ccc(Cl)c2c1C1C=CCC1C(c1ccccn1)N2 (centres undefined) 21.7%
Cc1ccc(CNC(=O)CCC2CCCN(C(=O)c3ccc4c(c3)OCO4)C2)o1 (centres undefined) 12.7%
CNc1nc(Nc2ccc(Br)cc2)nc(N)c1[N+](=O)[O-] 9.77%
N#Cc1cnc(Nc2ccc(F)cc2)nc1N 7.13%
C[C@H](CCC(=O)O)[C@H]1CC[C@H]2[C@@H]3CC[C@@H]4C[C@H](O)CC[C@]4(C)[C@H]3C[C@H](O)[C@]12C 12.7%
C[C@H](CCC(=O)O)[C@H]1CC[C@H]2[C@@H]3[C@H](O)C[C@@H]4C[C@H](O)CC[C@]4(C)[C@H]3CC[C@]12C 19.2%
Cc1nsc2nc3c(F)c(F)c(F)c(F)c3cc12 16.9%
Cc1c(/C=N/NC(N)=O)c2ccccn2c1C(=O)c1ccncc1 15%
COc1ccc(/C=C/C(=O)OCC(=O)N2CC(=O)Nc3ccccc32)cc1 1.89%
CCCCOc1ccc(/C=C/C(=O)OCC(=O)N2CC(=O)Nc3ccccc32)cc1OCC 14.1%
COc1cc(/C=C/C(=O)OCC(=O)Nc2ccc(S(=O)(=O)N3CCCC3)cc2)ccc1O 24.6%
COc1ccc(/C=C/C(=O)OCC(=O)Nc2ccc(S(N)(=O)=O)cc2)cc1OC 5.77%
Cc1cc(C(=O)NCCC(c2ccccc2)c2ccccc2)c(C)o1 8.32%
CC1(C)Cc2cccc(Oc3cc(NN4CCCCC4)c([N+](=O)[O-])cc3[N+](=O)[O-])c2O1 1.3%
Cc1nn(C(C)C(=O)NCC2CCCO2)c(=O)c2cc3occc3n12 (centres undefined) -0.26%
CCCOc1ccc(/C=N/NC(=O)CSc2ccccn2)cc1OC 3.28%
CN(C)c1ccc(/C=N/NC(=O)CSc2ccccn2)cc1 25.6%
COc1cc(/C=N/NC(=O)CSc2ccccn2)ccc1OC(C)C 14.9%
COc1ccc(/C=N/NC(=O)CSc2ccccn2)cc1OC 10.6%
CCN(C(=O)CN1C(=S)NC(C)(C)CC1C)c1ccc(C)c(C)c1 (centres undefined) 6.37%
O=C(CSc1nnc(NC(=O)c2c(F)cccc2F)s1)Nc1ccccc1F 11.2%
CCCOc1ccccc1N1C(=O)CC(N(O)c2ccccc2)C1=O (centres undefined) 20.6%
CCNc1nc(NCC)nc(NC(N)=S)n1 1.3%
Cc1cc(C)c2nncn2n1 11.8%
O=C(O)Cc1c[nH]c2ccccc12 10.4%
NC(=O)Cc1c[nH]c2cccc(O)c12 30.1%
CCOC(=O)C1Nc2ccc(C)cc2C2C=CCC12 (centres undefined) 8.94%
Cc1cc(C)c2c(c1)NC(c1cc3c(cc1Br)OCO3)C1CC=CC21 (centres undefined) 9.15%
Cc1ccc2c(c1)C1C=CCC1C(C(=O)NCCCN1CCOCC1)N2 (centres undefined) 12.6%
CCOC(=O)c1ccc2c(c1)C1C=CCC1C(C(=O)OCC)N2 (centres undefined) 12.4%
O=C(NC1CC1)C1Nc2ccc(OC(F)(F)F)cc2C2C=CCC12 (centres undefined) 6.67%
O=C(O)C1Nc2c(Cl)cc(Cl)c(Cl)c2C2C=CCC12 (centres undefined) 31%
CCOC(=O)C1Nc2ccc(OC(F)(F)F)cc2C2C=CCC12 (centres undefined) 19.1%
CCOC(=O)C1Nc2ccc(C(=O)O)cc2C2C=CCC12 (centres undefined) 16.5%
